Compound activity as filed in PubChem.
In the library only some 4% were active in any assay of this set; here they are far more common.
Peg3 prom inh – Peg3 promoter-driven luciferase inhibitors, primary screen, cell-based, HeLa, luciferase luminescence | HeLa PEG-Prom luciferase reporter, overnight | inhibition, % at 20 µM | hit rate 1.7% among 360,000;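 active = inhibition of at least 50% at 20 µM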
CF NFkB block – inhibitors of PAF-induced NF-kB signaling, primary screen, cell-based, GFP fluorescence, uHTS | KKLEB NF-kB-GFP reporter, GFP fluorescence overnight | hit rate 0.86% among 360,000 | AID 588850, 2011 | inhibition, % at 5 µM;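 active = at least 50% inhibition at 5 µM, scaled per plate between neutral and stimulator controls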;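 also: PAF is a Pseudomonas aeruginosa culture filtrate used as stimulus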
TROY signal inh – inhibitors of TROY-driven NF-kB signaling, primary screen, Q293 LMP1-TROYcd cells, NF-kB luciferase, uHTS; Q293 LMP1-TROYcd NF-kB luciferase reporter, 4 h; inhibition, % at 10 µM; hit rate 0.98% among 360,000; AID 1347056, 2019;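 active = compounds whose plate-normalised and pattern-corrected inhibition of the luciferase reporter signal at the single screening dose is 50% or more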
HIF-2a block – HIF-2a reporter inhibitors, primary screen, luminescence, 786-0 RCC cells. 786-0 RCC cells HIF-2a reporter, luciferase luminescence, overnight. inhibition, % at 18.8 µM. hit rate 0.72% among 360,000;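 active = inhibition of the luminescence signal of 40% or more relative to plate controls, in a single-dose primary screen at 18.75 µM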
KKLEB cytotox – cytotoxicity in KKLEB CF airway cells, primary screen, cytotoxicity control for CF NF-kB inhibitor project, cell-based, uHTS, fluorescence assay plates; activity change (cytotoxicity), % at 5 µM; KKLEB CF airway cells viability, ATPlite luminescence, overnight; hits give low values; cells stimulated with P. aeruginosa culture filtrate; hit rate 0.36% among 360,000;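 active = corrected activity change at or below -50% at 5 µM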
TWEAK-Fn14 inh – inhibitors of TWEAK-Fn14 signaling, primary screen, luciferase reporter cells, uHTS; hit rate 2% among 360,000; inhibition, % at 10 µM; TWEAK-stimulated Fn14 reporter cells, luciferase luminescence, 8 h; AID 1159606, 2016; in the data active = inhibition above about 50%
CF NFkB inh conf – inhibitors of PAF-induced NF-kB signaling, retest, confirmation, cell-based, GFP fluorescence, single concentration; shares compounds with CF NFkB block; KKLEB CF airway cells, overnight; inhibition, % at 5 µM; hit rate 64% among 1,300; in the data active = inhibition above about 40%;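 also: stimulus PAF is a Pseudomonas aeruginosa filtrate and not platelet activating factor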
Mdm2-MdmX confirm – retested Mdm2-MdmX interaction blockers, confirmation, cell-based, luminescence, single concentration, set 2; shares compounds with HIF-2a block; inhibition, % at 8 µM; AID 504601, 2011; hit rate 99% among 740; SaOS-2 split-luciferase Mdm2/MdmX complementation;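 active = mean inhibition of the luminescence signal across two replicates at or above 26 percent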
HIF-2a inh conf – HIF-2a reporter inhibitor retest, confirmation, luminescence, 786-0 RCC cells | shares compounds with HIF-2a block | HIF-2a luciferase reporter luminescence, overnight | inhibition, % at 18.8 µM | hit rate 56% among 1,800;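 active = mean inhibition across four replicates of at least 40 percent at the single tested concentration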
HIF-1a counter – HIF-1a luciferase reporter signal reduction – MiaPaCa-2 cells, single concentration, counter-screen for HIF-2a inhibitor project, confirmation | inhibition, % at 18.8 µM | MiaPaCa-2 HIF-1a luciferase reporter, desferoxamine, overnight | AID 651589, 2012 | hit rate 72% among 1,800 | shares compounds with HIF-2a block;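 active = mean inhibition of the reporter signal across four replicates at the single tested dose of 50% or more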
A number is an active result; - = inactive; . = not tested or not shown; ! = not active in a repeat.

SMILES | Peg3 prom inh | CF NFkB block | TROY signal inh | HIF-2a block | KKLEB cytotox | TWEAK-Fn14 inh | HIF-2a inh conf | HIF-1a counter | others
Cc1[nH]c2ccccc2c1/C=N/Nc1nc(Nc2ccccc2)nc(N2CCOCC2)n1 | - | - | - | - | - | - | . | .
Cc1nc(N2CCOCC2)c2cc(-c3ccccc3)sc2n1 | - | - | - | - | - | - | . | .
CCCc1nnc(NC(=O)c2nc(S(=O)(=O)Cc3cccc(C)c3)ncc2Cl)s1 | 109 | 94 | 57 | 69 | -90 | 93 | - | 106
ClC(Cl)(c1nnnn1-c1ccccc1)c1nnnn1-c1ccccc1 | - | - | 59.2 | 51.5 | - | - | - | -
Cc1ccc(NC(=O)[C@H](Cc2c[nH]c3ccccc23)NC(=O)[C@@H]2Cc3ccccc3CN2)c(C)c1 | - | - | - | - | - | - | . | . | Mdm2-MdmX confirm=98
CCCCN(CCCNC(=O)c1ccc2c(c1)NC(=O)CN2C)c1ccccc1 | 66.1 | 64.6 | 90.5 | 44.5 | - | 107.9 | 49.2 | 93.5 | CF NFkB inh conf=-
CCN1CCN(CCCNC(=O)Cn2nc(C)n3nc(-c4ccccc4)cc3c2=O)CC1 | - | - | - | - | - | - | . | .
O=C(CN(c1cccc(C(F)(F)F)c1)S(=O)(=O)c1ccc(Cl)c([N+](=O)[O-])c1)NCc1ccc(F)cc1 | 88 | - | - | 82 | - | - | - | 105
CSc1ccccc1-c1nnc(NC(=O)Cc2ccccc2)o1 | - | - | - | - | - | - | . | .
O=C(c1ccc(S(=O)(=O)c2cccc(Cl)c2)c([N+](=O)[O-])c1)N1CCN(c2ccccn2)CC1 | 52.6 | 86.1 | 57.9 | 40.2 | - | 90.0 | - | 85.0 | CF NFkB inh conf=-;Mdm2-MdmX confirm=95.7
COC(=O)C(=Cc1ccccc1[N+](=O)[O-])C(=O)OC | 52.6 | 59.1 | - | 76.6 | - | 68.6 | 72.5 | 59.1 | CF NFkB inh conf=-
COc1ccccc1/C=C/C(=O)c1c2c(c(C)[nH]c1=O)CCCC2 | 98.3 | 54.1 | - | 72.8 | - | 85.5 | 62.9 | 87.8 | CF NFkB inh conf=50.8;Mdm2-MdmX confirm=103.2
Cc1cc(NS(=O)(=O)c2ccc(NC(=O)/C=C/c3ccc(C)o3)cc2)nc(C)n1 | - | - | - | - | - | - | . | .
Cc1noc2ncnc(Sc3ccccc3Cl)c12 | 115.1 | 53.2 | 54.2 | 67.3 | - | - | - | - | CF NFkB inh conf=-
Cc1ccc(C#N)c(SCc2nnc(-c3ccc(Cl)cc3)o2)n1 | - | - | 87 | 46 | - | 98 | 59 | 80
O=S(=O)(c1ccc(S(=O)(=O)N2CCCN(Cc3ccccc3)C2)cc1)N1CCCCCC1 | - | - | - | - | - | - | . | .
N#Cc1cccc2c1-c1ccccc1/C2=N/NC(N)=S | - | - | - | 48 | - | - | - | -
Nc1c(C(=O)NCCN2CCOCC2)c2nc3ccccc3nc2n1CCc1ccccc1F | - | - | - | - | - | - | . | .
COCCNC(=O)c1ccc(CSCc2cccc(Cl)c2)o1 | - | - | - | - | - | - | . | .
COc1cc(OC)c2c(-c3ccccc3)cc(=O)oc2c1C(CCN1CCN(c2ccccc2)CC1)c1ccc(N(C)C)cc1 (stereo not drawn) | - | - | - | - | - | - | . | .
CCC(C)(C)C1CCc2[nH]nc(C(=O)NCC3CC3)c2C1 (stereo not drawn) | - | - | - | - | - | - | . | .
CC(C)C[C@H]1CN([C@@H](Cc2ccc(O)cc2)CN2CCC[C@@H]2CN2C(=S)NC[C@@H]2Cc2ccccc2)C(=S)N1CC1CCCCC1 | - | - | - | - | - | - | . | .
C#CCN(C[C@@H]1[C@@H](OC(=O)NC2CCCC2)[C@@H](OC(=O)NC2CCCC2)Cn2c(=O)ccc(=O)n21)S(=O)(=O)c1ccc(C)cc1 | 96.0 | 63.6 | - | 97.0 | - | 72.0 | 99.4 | 107.8 | CF NFkB inh conf=-
Nc1nnnn1/N=C/c1ccccc1O | - | - | - | - | - | - | . | .
O=C(Cn1cc(/C=C\[N+](=O)[O-])c2ccccc21)Nc1ccccc1 | 91.5 | 53.5 | - | 95.8 | - | - | - | 106.3 | CF NFkB inh conf=-
SMILES | Peg3 prom inh | CF NFkB block | TROY signal inh | HIF-2a block | KKLEB cytotox | TWEAK-Fn14 inh | HIF-2a inh conf | HIF-1a counter | others
Cc1nc2ccccc2c(=O)n1-c1cccc(NC(=O)c2cccs2)c1 | - | - | - | - | - | - | . | .
Cn1nnnc1Sc1ncnc2scc(-c3ccc[nH]3)c12 | - | 83.0 | - | 72.2 | - | 70.5 | 40.9 | 99.6 | CF NFkB inh conf=64.3
CCOc1ccccc1NC(=O)c1nc(S(=O)(=O)Cc2ccccc2)ncc1Cl | 99.1 | 79.9 | 74.8 | 90.3 | - | 74.0 | 98.6 | 104.1 | CF NFkB inh conf=94.4
Cc1cccc(/C=C/C(=O)c2ccc([N+](=O)[O-])o2)c1 | 101 | 90 | - | - | - | 61 | . | . | Mdm2-MdmX confirm=103
O=C(CCSc1ccc(Br)cc1)Nc1cccnc1 | - | - | - | - | - | - | . | .
O=C(CCc1nnc(CCC2CCCCC2)o1)NCc1ccon1 | - | - | - | - | - | - | . | .
Cc1cc(C)c2nc(C(F)(F)F)c(C#N)c(N)c2c1 | 72.6 | 70.2 | - | - | - | 70.4 | . | . | CF NFkB inh conf=92.3;Mdm2-MdmX confirm=83.2
CCOc1cc(/C=C2\COc3ccccc3C2=O)cc(Br)c1OCC(=O)N(C)C | 104.7 | 97.8 | 79.4 | 90.7 | - | 70.2 | 60.5 | 105.3 | CF NFkB inh conf=-
O=C(COC(=O)c1nc(Cl)c(Cl)c(Cl)c1Cl)NCc1ccccc1 | 92.5 | - | - | 69.6 | - | 85.1 | - | -
COC(=O)c1cc(=O)n(-c2ccc(F)cc2)c(=Nc2ccc(F)cc2)s1 | 93 | - | - | 53 | - | 50 | 66 | 91
C=C(C(=O)c1ccccc1)C(NC(C)(C)C)c1ccccc1 (stereo not drawn) | 104.4 | 50.5 | - | 85.4 | - | 96.4 | 98.3 | 105.4 | CF NFkB inh conf=-
CCS(=O)(=O)c1ncc(Cl)c(C(=O)Nc2ccccc2OC)n1 | 103.6 | 85.0 | 73.0 | 92.6 | - | 95.0 | - | 99.3 | CF NFkB inh conf=96.4
COc1ccc(C(=O)/C=C/C(=O)N(Cc2ccccc2)C(C(=O)NC2CCCCC2)c2ccncc2)c(O)c1 (stereo not drawn) | - | - | - | 40 | - | - | - | -
COc1ccc(N2CCN(c3oc(Cc4cccc5ccccc45)nc3C#N)CC2)cc1 | - | - | - | - | - | - | . | .
O=C(NCc1cccnc1)/C(=C\c1ccc(-c2cccc(Cl)c2)o1)S(=O)(=O)c1ccccc1 | 104.2 | 70.3 | 77.6 | 97.8 | - | 103.6 | 99.0 | 104.7 | CF NFkB inh conf=76.5
Cc1cc(OCC(=O)N(C)C2CCCCC2)cc(C)c1Cl | - | - | - | - | - | - | . | .
O=C(NCCCN1CCOCC1)/C(=C/c1ccc(-c2cccc([N+](=O)[O-])c2)o1)NC(=O)c1ccccc1 | - | - | - | - | - | - | . | .
O=C(CCCC(=O)N1CCN(c2ccccc2F)CC1)c1ccccc1 | - | - | - | - | - | - | . | .
